Results on 48 compounds are retold here after PubChem BioAssay AID2685 (National Center for Advancing Translational Sciences (NCATS), 2010).

Out of some 320,000 compounds screened, about 2,100 (0.66%) were called active. Inconclusive results (about 53%) are left out. Calls follow the shape of the dose curve; as a rule, active = well fitted inhibition curve with a large enough effect in the signal ratio, with a control signal flat (not every such curve was filed as active); inconclusive = small, poorly fitted or top-dose-only effect, or effect the other way, or a change in a side signal; inactive = flat fitted curve, though single readings scatter; the % refers to the signal ratio. Many of the other results were omitted from the sample, so actives are more common in it than they were.
Potency is read from the fitted curve at half-maximal effect.

The nature of this experiment: qHTS Assay for Lipid Storage Modulators in Drosophila S3 Cells.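 As to cell number change: cells counted by Cell Tracker Red CMTPX staining in the red channel.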 As to lipid storage change, negative = inhibition: % is scaled to controls: 0 for no effect and ±100 for the full control effect. The following applies: BODIPY lipid droplet fluorescence, 18-24 h, cells fed with added oleic acid; cell number change: measured here: cell count max response; series mostly up to 46.1 µM; lipid storage change, negative = inhibition: at the top concentration. The gist of the method:
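Laser-scanning cytometry quantifies lipid droplet accumulation (500–530 nm total intensity; droplet/cell object ratio) in oleic acid-fed (400 uM added) Drosophila S3 cells treated with a concentration series. 20 uM Triacsin C defined 100% inhibition.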
Regarding `CC(C)N1CCc2c(sc(NC(=O)c3ccc(S(=O)(=O)N4CCOCC4)cc3)c2C(N)=O)C1`, the “lipid storage change, negative = inhibition” value is -5.59% (inactive) and the cell number change amounted to 0.268%.

Regarding `CC(C)(C)C(=O)NCCN1CCN(C(=O)C(C)(C)C)CC1`, the “lipid storage change, negative = inhibition” value was 5.31% (inactive) and the cell number change is 3.18%.

In the case of `COc1cccc(NC(=S)N2CCN(C)CC2)c1`, the “lipid storage change, negative = inhibition” value was -6.39% (inactive) and the cell number change was -7.43%.

Turning to `CCOc1ccc(NC(=O)CCC(=O)n2nc(C)cc2C)cc1`, the “lipid storage change, negative = inhibition” value was -4.91% (inactive) and the cell number change is 1.15%.

Take `Cc1nc2ncnn2c(C)c1CCC(=O)NC(C)CCc1ccco1` (stereo unspecified): the “lipid storage change, negative = inhibition” value was -27.5% (inactive) and the cell number change worked out at -25.3%.

On to `CC(=O)CCc1oc2ccc(C)cc2c1-c1ccccc1`, for which the “lipid storage change, negative = inhibition” value is 20.7% (inactive) and the cell number change was 1.81%.

For the compound `Cc1noc(C)c1COc1ccc(C(=O)O)cc1`, the “lipid storage change, negative = inhibition” value was 3.4% (inactive) and the cell number change is 4.42%.

For `COC(=O)c1ccc(COc2ccccc2OC)o1`, the “lipid storage change, negative = inhibition” value is 20.1% (inactive) and the cell number change is -9.22%.

For `COc1ccc(C2/C(=C(\O)c3ccc(OC)c(Cl)c3)C(=O)C(=O)N2CCN(C)C)cc1` (stereo unspecified), the “lipid storage change, negative = inhibition” value is -3.93% (inactive) and the cell number change was 7.61%.

In the case of `COc1ccc(CC(NC(C)=O)C(=O)NC2CCN(c3nnnn3-c3ccccc3)CC2)cc1OC` (stereo unspecified), the “lipid storage change, negative = inhibition” value was 15.7% (inactive) and the cell number change was -4.36%.

Turning to `CCC(C)(C)n1nnnc1C(c1ccccc1)N1CCN(C2CCCC2)CC1` (stereo unspecified), the “lipid storage change, negative = inhibition” value was -1.77% (inactive) and the cell number change was -10.2%.

Take `COc1ccc(/C=N/NC(=O)C(O)(c2ccccc2)c2ccccc2)cc1OC`: the outcome was inactive and the cell number change was 3.71%.

Take `CNC(=S)N(Cc1cc2ccc(OC)cc2[nH]c1=O)CC1CCCO1` (stereo unspecified): the “lipid storage change, negative = inhibition” value is -12.6% (inactive) and the cell number change was -8.74%.

On to `CC(C)(C)n1nc2c(c1NC(=O)c1ccc(Br)o1)CS(=O)C2` (stereo unspecified), for which the “lipid storage change, negative = inhibition” value was -2.21% (inactive) and the cell number change is 12.2%.

For the compound `COc1cc(OC)c(CN2CCCN(C)CC2)cc1Br`, the call was inactive and the cell number change amounted to 15.5%.

In the case of `O=C(Nc1ccc(Cl)cc1)C1CCCN(c2ncnc3c2nc2n3CCCCC2)C1` (stereo unspecified), the “lipid storage change, negative = inhibition” value was -22.9% (inactive) and the cell number change is -19.1%.

As to `CC(C)N(C)Cc1nnnn1CC(=O)NCc1cc(F)cc(C(F)(F)F)c1`, the “lipid storage change, negative = inhibition” value is -4.82% (inactive) and the cell number change worked out at -9.03%.

Regarding `Cc1ccc(NC(=S)N2CCC(C(N)=O)(N3CCCCC3)CC2)c(C)c1`, the “lipid storage change, negative = inhibition” value is -4.88% (inactive) and the cell number change was found to be -4.08%.

In the case of `COc1ccc(N2C(=S)N=C(Nc3cccc(C)c3)C23CCCCC3)cc1`, the “lipid storage change, negative = inhibition” value was 7.3% (inactive) and the cell number change worked out at -6.29%.

Consider `Cc1csc(NC(=O)c2cccc(Cn3nc(C)c(Br)c3C)c2)n1`, for which the “lipid storage change, negative = inhibition” value was 12.7% (inactive) and the cell number change came out at -7.75%.

For the compound `O=C(Nc1cccc(OC(=O)c2ccc(Br)o2)c1)c1ccccc1`, the “lipid storage change, negative = inhibition” value was 4.19% (inactive) and the cell number change is 11.8%.

For the compound `COc1ccc(C(=O)N2CCc3ccc(NC(=O)c4ccccn4)cc3C2)cc1F`, the Potency was 7.31 µM (active) and the cell number change is 5.43%.

As for `COc1ccc(C(=O)NCC2(c3ccccc3)CCOCC2)cc1`, the “lipid storage change, negative = inhibition” value was 3.47% (inactive) and the cell number change was found to be 16.9%.

For `COc1cc(/C=C/C(=O)N2CCN(c3ccccn3)CC2)cc(OC)c1OC`, the Potency is 16.4 µM (active) and the cell number change is -26.3%.

For the compound `O=C1Cc2ccccc2C(=O)N1c1ccccc1`, the Potency is 10.3 µM (active) and the cell number change was 9.57%.

Turning to `O=C(NC1CCN(C(=O)NCc2ccccc2)CC1)c1cccc(F)c1`, the Potency was 29.1 µM (active) and the cell number change is 11.7%.

On to `CCOC(=O)N1CCN(C(=O)c2ccc(CNS(=O)(=O)c3ccc(OC)cc3)cc2)CC1`, for which the “lipid storage change, negative = inhibition” value is 3.37% (inactive).

On to `Cc1cccc(NC(=O)Cn2c(=O)n(CCC(=O)NC3CCCC3)c(=O)c3ccccc32)c1`, for which the call was inactive.

For `Cc1ccc(C(=O)C[n+]2cccc(C(N)=O)c2)cc1`, the “lipid storage change, negative = inhibition” value was -6.48% (inactive) and the cell number change is 8.69%.

For the compound `Cc1nc2c(-c3ccccc3)cnn2c(N2CCOCC2)c1C`, the Potency is 2.91 µM (active) and the cell number change is -16.7%.

Take `Cn1nccc1NC(=O)COCC(=O)O`: the “lipid storage change, negative = inhibition” value is 1.45% (inactive) and the cell number change was 11.4%.

In the case of `Cn1c(=O)[nH]c(=O)c2c1nc(Br)n2C/C=N/NC(N)=S`, the call was inactive and the cell number change amounted to -9.55%.

Consider `COc1ccc2c(c1OC)C(=O)NC(C)=C(C(=O)OC(C)(C)C)C2O` (stereo unspecified), for which the Potency was 14.6 µM (active) and the cell number change was 0.147%.

For `COc1ccc2c(c1)c1nnc(SCC(=O)NC3CC3)nc1n2C`, the Potency was 1.46 µM (active) and the cell number change is -8.55%.

Regarding `CCC1CN(C(=O)N2CCC(C(=O)NCc3cc(OC)c(OC)c(OC)c3)CC2)c2ccccc2O1` (stereo unspecified), the call was inactive and the cell number change stood at -18%.

For `Cc1cnc(C(=O)OCc2c(C)cc(C(C)(C)C)cc2C)cn1`, the “lipid storage change, negative = inhibition” value is -22.9% (inactive) and the cell number change was 3.78%.

For `Clc1cccc(Cl)c1NC1=NCCC1`, the “lipid storage change, negative = inhibition” value is -9.95% (inactive) and the cell number change is 6.79%.

With `CN1C(=O)/C(=C/c2cccc(Cl)c2)Sc2ccc(C(=O)N3CCCC3)cc21`, the “lipid storage change, negative = inhibition” value was -2.44% (inactive).

Turning to `O=C1CN(C(=O)CNC(=O)c2cccc(Cl)c2)c2ccccc2N1`, the “lipid storage change, negative = inhibition” value is 0.224% (inactive) and the cell number change is 17%.

For `CC(C)(CO)N=C1NS(=O)(=O)c2cc([N+](=O)[O-])ccc21`, the “lipid storage change, negative = inhibition” value was 0.321% (inactive) and the cell number change is 2.18%.

Take `CCCn1c(=O)c2sccc2n2c(CCCC(=O)NCC3CCCO3)nnc12` (stereo unspecified): the Potency is 20.6 µM (active) and the cell number change was -21.7%.

Take `Nc1nc(COc2ccc(F)cc2Cl)nc(N2CCCCC2)n1`: the outcome was inactive.

With `CCCCc1c(O)nc2sccn2c1=O`, the “lipid storage change, negative = inhibition” value was 15.8% (inactive).

Regarding `COC(=O)Cn1c(C(F)(F)F)nc2ccccc21`, the outcome was inactive and the cell number change turned out to be -24.1%.

With `CC(C)c1ccc(/C=N/NC(=O)C2CCCC2)cc1`, the Potency is 3.26 µM (active) and the cell number change was found to be -28.7%.

On to `COC(=O)[C@H](CCSC)NC(=O)NCc1ccccc1F`, for which the “lipid storage change, negative = inhibition” value is -0.91% (inactive) and the cell number change stood at -14.5%.

On to `C=CCN1CC(=O)N2C(C)c3[nH]c4ccccc4c3C[C@H]2C1=O` (stereo partly specified), for which the “lipid storage change, negative = inhibition” value was 8.32% (inactive) and the cell number change was 1.11%.

`O=C(O)c1cccc(S(=O)(=O)Nc2ccc3oc(=O)sc3c2)c1`: the “lipid storage change, negative = inhibition” value was -2.72% (inactive) and the cell number change is 4.14%.
